Measured values as given in article PMC5540273 (PLoS ONE, 2017).

How the values were obtained:
Details in all cases: concentration: 1 μM, replicates: in singlicate; n = 1
MYO3A = system: MYO3A
MYO3B = system: MYO3B
NDR1 = system: T1, NDR1
T1 construct: gene STK38

NDR2 = system: NDR2
NEK10 = system: NEK10
NEK11 = system: NEK11
NEK1 = system: NEK1
NEK2 = system: NEK2
NEK3 = system: NEK3
NEK4 = system: NEK4
NEK5 = system: NEK5
NEK6 = system: NEK6
NEK7 = system: NEK7
NEK9 = system: NEK9
NIK = system: T2, NIK
T2 construct: gene MAP3K14

NIM1 = system: T3, NIM1
T3 construct: gene MGC42105

NLK = system: NLK
OSR1 = system: T4, OSR1
T4 construct: gene OXSR1

PAK1 = system: PAK1
PAK2 = system: PAK2
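Note: KINOMEscan kinase panel screen.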

SMILES	%Inh (MYO3A) [%]	%Inh (MYO3B) [%]	%Inh (NDR1) [%]	%Inh (NDR2) [%]	%Inh (NEK10) [%]	%Inh (NEK11) [%]	%Inh (NEK1) [%]	%Inh (NEK2) [%]	%Inh (NEK3) [%]	%Inh (NEK4) [%]	%Inh (NEK5) [%]	%Inh (NEK6) [%]	%Inh (NEK7) [%]	%Inh (NEK9) [%]	%Inh (NIK) [%]	%Inh (NIM1) [%]	%Inh (NLK) [%]	%Inh (OSR1) [%]	%Inh (PAK1) [%]	%Inh (PAK2) [%]
COc1cccc(C2=C(Nc3cc(Cl)c(O)c(Cl)c3)C(=O)NC2=O)c1 [SB-390767]	0	0	0	0	30	1	0	100	13	28	7	0	0	0	4	1	0	15	2	15
COc1ccc(Nc2nccc(N3CCC(NC(=O)C(C)c4ccc(Cl)cc4)CC3)n2)cc1 (stereo not shown) [GSK1379812]	24	0	39	0	43	0	0	4	53	0	54	55	0	10	0	11	35	0	21	15
CN1c2ccc(-c3ccc(C(N)=O)cc3)cc2-c2[nH]ncc2S1(=O)=O	0	11	26	3	0	0	0	0	35	0	0	0	0	0	12	0	8	0	11	22
CNc1nc(-c2ccc3c(N)n[nH]c3c2)cc(N2C[C@@H](C(=O)Nc3ccccc3)CC[C@H]2C)n1 [GSK2298859]	27	0	22	0	13	0	0	0	0	0	7	0	0	4	0	0	0	10	0	0
COc1cc2ncnc(Nc3cccc(Br)c3)c2cc1OC.Cl [GI230329]	20	0	26	12	21	41	0	0	6	0	11	0	0	4	29	26	33	16	29	20
Cc1ccc(-c2nc(Nc3ccncc3)c3ccccc3n2)s1 [GSK189015]	0	0	0	0	4	0	0	20	5	0	9	1	16	15	4	0	53	9	11	11
Cc1ccc(NC(=O)Nc2ccccc2)cc1-c1ccc(C(=O)Nc2ccncc2)cc1 [GSK1398471]	0	0	24	0	10	0	15	0	0	0	4	0	0	23	0	0	51	14	20	13
CCn1c(-c2ccccc2)nc2cnccc21 [SB-733416]	28	0	0	0	17	5	0	0	9	35	0	13	0	0	0	16	11	1	23	11
COc1cccc(CNC(=O)NC2CCN(c3ccnc(Nc4ccc(F)cc4)n3)C2)c1 (stereo not shown) [GSK1379723]	0	0	0	0	0	0	0	18	5	22	21	0	2	0	24	14	3	10	1	0
COc1ccc(CSc2nnc(-c3ccc4ncsc4c3)o2)cc1C(F)(F)F	15	6	0	10	8	0	10	0	29	0	0	0	0	0	0	0	0	0	16	16
Fc1ccc(-c2nc3n(c2-c2ccncc2)CCS3)cc1 [GI98581]	12	0	0	0	14	9	0	0	6	38	8	6	0	8	2	10	64	5	0	6
